In PubChem BioAssay AID746 (The Scripps Research Institute Molecular Screening Center, 2007):
Hit rate of the full screen: of about 60,000 compounds, about 370 (0.62%) were called active. For the sample, actives were picked, then their nearest neighbours and some compounds at random. Unmarked numbers belong to inactive results. Rule as the data show it: active = inhibition above about 17%; inactive = the rest.

Each compound was assayed against Mitogen-activated protein kinase 10 (Homo sapiens) (UniProt P53779) (assay: inhibition of human JNK3 enzyme – biochemical, purified enzyme, primary screen (AID 746;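 also: 0% = DMSO and 100% = reference inhibitor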)). Details: purified JNK3 kinase activity, HTS; at 8 µM; active compounds read high.
Sequence of Mitogen-activated protein kinase 10 (Homo sapiens) (P53779 whole entry, looked up): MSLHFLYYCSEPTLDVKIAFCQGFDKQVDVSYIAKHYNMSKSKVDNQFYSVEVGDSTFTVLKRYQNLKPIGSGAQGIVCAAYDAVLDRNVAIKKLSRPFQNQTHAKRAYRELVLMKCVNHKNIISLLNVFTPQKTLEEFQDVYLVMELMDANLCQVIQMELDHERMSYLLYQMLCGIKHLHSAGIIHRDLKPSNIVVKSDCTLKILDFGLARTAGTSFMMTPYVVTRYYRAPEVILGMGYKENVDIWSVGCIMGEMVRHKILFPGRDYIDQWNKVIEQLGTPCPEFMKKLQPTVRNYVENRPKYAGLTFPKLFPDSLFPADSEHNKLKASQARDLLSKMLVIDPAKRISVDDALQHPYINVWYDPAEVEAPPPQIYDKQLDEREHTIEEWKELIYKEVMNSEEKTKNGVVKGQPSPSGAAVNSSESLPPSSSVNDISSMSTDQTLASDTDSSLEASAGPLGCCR

Compound | inhibition
CCN(c1ccccc1)S(=O)(=O)c1ccc(N)cc1 | 2.15%
O=c1c2c(nc3n1CCCCC3)sc1c(O)cccc12 | 19.3% (active)
O=S(=O)(NCCOc1cccc2cccnc12)c1ccc(F)cc1 | -0.52%
CCOc1ccc(CCNC(=O)C2CCN(c3ccc(N4CCOCC4)nn3)CC2)cc1OCC | -3.01%
COc1ccc(C(=O)CSc2nccc(=O)[nH]2)cc1 | -1.11%
C=C(C)Cn1c(N2CCCC2)nc2c1c(=O)[nH]c(=O)n2C | 2.48%
O=C(Cn1cnc2c(cnn2-c2ccccc2)c1=O)NCc1ccccc1 | 3.12%
Cc1cc(C)c(S(=O)(=O)NCCCN2CCOCC2)cc1Br | -5.01%
Cn1cccc1Cc1nnc(SCC(=O)NCc2ccc3c(c2)OCO3)n1CCc1ccccc1 | -1.11%
COc1ccc(-c2nc3n(c2Br)CCC3)cc1 | -4.37%
O=C(COc1ccccc1)NCCc1nc2ccccc2[nH]1 | 5.21%
CCn1cc(C(=O)N2CCN(C3CCCCC3)CC2)c2cc(OC)c(OC)cc2c1=O | -1.36%
O=C(Cn1[nH]c(=O)c2ccccc2c1=O)Nc1cccc(-c2nnc3n2CCCCC3)c1 | -2.76%
O=S(N1CCCCCC1)C12CC3CC(CC(C3)C1)C2 (stereo not given) | 8.25%
Cc1cc(=O)n2c3c(cccc13)CCC2 | 6.82%
O=C1c2ccccc2-c2ncnc3c(N4CCOCC4)cc(N4CCOCC4)c1c23 | -9.75%
COc1ccc2c(c1)C=CC1(O2)N(CCO)c2ccccc2C1(C)C (stereo not given) | -1.22%
Cc1c(C(=O)NCC2CCCO2)sc2nc(-c3ccccc3)cn12 (stereo not given) | -3.26%
Oc1c(C(c2cccs2)N2CCN(c3ccc(F)cc3)CC2)sc2ncnn12 (stereo not given) | 1.85%
COCCN1Cc2cccc(C(=O)Nc3ccccc3OC)c2C1=O | 2.47%
CSc1nsc(SC)c1NC(=O)OC1CCCCC1 | -12%
CCOC(=O)CNC(=O)CN1C(=O)CCSc2ccccc21 | -4.85%
CCCn1c(SCC(=O)Nc2c(C)cccc2C)nnc1C(C)C | -2.91%
Fc1ccc(OCc2nn3c(Cn4nnc5ccccc54)nnc3s2)cc1 | -2.42%
CCOc1ccccc1C1NC(=O)NC(C)=C1C(=O)OCc1ccco1 (stereo not given) | 2.09%

Compound | inhibition
Cn1c(=O)c2c(nc(SCCNS(=O)(=O)c3ccccc3)n2C)n(C)c1=O | -3.56%
O=C(Nc1cccc2cccnc12)c1cccc(N2C(=O)CCC2=O)c1 | 4.05%
OCCCN1c2ccccc2Nc2nnc(-c3ccccc3)cc21 | 31.6% (active)
Cc1cc2c(=O)n(C)c(SCC(=O)c3cc4ccccc4o3)nc2s1 | -3.37%
COc1cc(Br)cc(/C=N/c2ncn[nH]2)c1O | -2.89%
COc1ccc(NC2CC(=O)N(C)C2=O)cc1 (stereo not given) | -1.99%
CCOC(=O)N1CCN(C(=O)CSc2ccc(Cl)cc2)CC1 | -3.08%
Cc1ccccc1NC(=O)c1cnn(-c2ccccc2)c1NC(=O)c1ccco1 | -3.45%
CC(=O)c1c(C)n([O-])c2ccccc2[n+]1=O | -1.64%
CCOC(=O)CSc1nnc(NC(=O)c2cccc(S(=O)(=O)N3CCCCC3)c2)s1 | -2.01%
CCOC(=O)C1CCN(C(=O)Nc2ccc(Cl)cc2)CC1 | 3.13%
O=C(C1CCC1)N1CCc2cc(S(=O)(=O)NCc3cccnc3)ccc21 | -6.87%
Brc1ccc(OCCn2ccnc2)cc1 | 1.14%
O=C(CSC1=NCCS1)Nc1nc(-c2ccccc2)cs1 | 0.48%
O=C(CN1CCN(C(=O)c2cccc(F)c2)CC1)Nc1ccccc1F | -3.2%
CCn1nc(C(=O)OCC(=O)N2c3ccccc3CC2C)c2ccccc2c1=O (stereo not given) | 1.01%
NC(=O)CCCC1=NS(=O)(=O)c2ccccc2N1 | 11.7%
Clc1ccc(Cc2nnc(-c3cccs3)o2)cc1 | 2.19%
CC(=NCc1ccc2c(c1)OCO2)C1=C(O)c2ccccc2C1=O | 12.4%
Cc1ccc(Oc2ccc(N)cc2)cc1 | 6.53%
Cc1noc(C)c1S(=O)(=O)N(CC(=O)Nc1ccc2c(c1)OCCO2)c1ccc(C(C)C)cc1 | 0.66%
CCN(CC)S(=O)(=O)c1cccc(C(=O)NCC(=O)OCC(=O)NCc2ccccc2)c1 | -1.17%
N#Cc1c(/N=C/N2CCCC2)oc(-c2ccccc2)c1-c1ccccc1 | -3.67%
CNC(=O)c1nnn(-c2ccccc2)c1C(=O)NC | -3.49%
Nc1nonc1C(=O)NCCc1ccccc1 | 2.83%

Compound | inhibition
COCCCn1c2nc3ccccc3nc2c2c(=O)n(Cc3ccc(Cl)cc3)c(C)nc21 | 3.15%
COc1cccc(OC)c1C(=O)Nc1nnc(C(C)C)s1 | -2.05%
NC(=O)C1(N2CCCCC2)CCN(C(=O)c2ccc(C#Cc3ccccc3)o2)CC1 | -2.13%
Cc1nnc(NC(=O)CSc2nccn2-c2cccc(C)c2C)s1 | -4.27%
CCc1ccccc1N(CC(=O)N1CCN(c2ccccc2F)CC1)S(C)(=O)=O | 2.83%
CS(=O)(=O)N1CCN(C(=O)Cc2ccccc2)CC1 | 7.69%
CC(CCc1ccccc1)NC(=O)c1ccc(Br)o1 (stereo not given) | 3.4%
CCOc1cc2c(cc1OCC)C(C(=O)O)C(c1ccc(OC)c(O)c1)N(C)C2=O (stereo not given) | -0.42%
CC(=O)Oc1ccc(C(=O)Nc2nccs2)cc1 | 31.3% (active)
COc1cccc2c(=O)n(CC(=O)N3CCCCCC3)ccc12 | 1.14%
O=C(Nc1cc(C(F)(F)F)ccc1Cl)c1cc(C2CC2)on1 | 4.08%
Cc1ccc(CNC(=O)CCCNC(=O)c2ccc(Cl)cc2)n1C | 10.2%
Cc1cc(C)n(C(=O)c2ccc(S(=O)(=O)N3CCCC3)cc2)n1 | 5.94%
CC(=O)Oc1ccc(C)cc1N1C(=O)c2ccc(C(=O)O)cc2C1=O | 0.63%
Cc1ccnc(N2CCN(C(=O)CSc3nc4ccccc4nc3N3CCCCC3)CC2)c1 | 6.1%
Cc1ccc2c(c1)C(O)(CC(=O)c1cccnc1)C(=O)N2 (stereo not given) | 4.44%
CCCC(=O)Nc1ccc2c(c1)nc1n2CCSC1 | -5.4%
COc1ccccc1-c1c(C)nn2c(C)c(C(C)=O)cnc12 | 0.53%
COC(=O)c1c(NC(=O)CCN2CCOCC2)sc2c1CCCC2 | -3.4%
CC(C)Cc1cc(C(=O)Nc2cc(Br)ccc2O)no1 | -4.9%
FC(F)(F)c1cc(-c2ccco2)nc(N2CCOCC2)n1 | 2.31%
CC1=C(C(N)=O)C(c2ccc3c(c2)OCO3)n2nc(-c3cccc(C)c3)nc2N1 (stereo not given) | 5.86%
CC(C)n1c(SCC(=O)Nc2ccccc2N2CCCCC2)nc2c1c(=O)n(C)c(=O)n2C | 0%
CCCOC(=O)Nc1ccccc1C(N)=O | -5.47%
COc1ccc(-c2cc(C(=O)NC(C(=O)O)C(C)C)c(C)o2)cc1OC (stereo not given) | 1.2%

Compound | inhibition
CSc1nc(C)nc2c1c(=O)n(C)c(=O)n2C | 4.34%
Cc1nc2ccccc2cc1O | -3.12%
CCCc1[nH]nc2c1C(c1ccc(OC(=O)c3ccco3)cc1)C(C#N)=C(N)O2 (stereo not given) | 6.15%
O=C(C1CCN(c2nnc(-n3cccc3)s2)CC1)N1CCc2ccccc2C1 | -2.74%
CCC(C)Sc1nnc(-c2c[nH]c3ccccc23)n1CCOC (stereo not given) | -1.71%
COC(=O)c1cc(NC(=O)CN2CCC(C(N)=O)(N3CCCCC3)CC2)cc(C(=O)OC)c1 | -2.8%
Cc1ccc2nc3n(c(=O)c2c1)CCC3 | -2.11%
Cc1cc(/C=N/n2cnnc2)c(C)n1-c1cccc(C(=O)O)c1 | 0.73%
O=C(NCc1ccco1)c1ccc(CS(=O)(=O)Cc2ccc(F)cc2)o1 | 2.1%
COc1ccccc1-n1cnc2cc(NS(=O)(=O)c3ccccc3)ccc21 | 4.48%
O=C1NC(c2ccncc2)Nc2sc3c(c21)CCCC3 (stereo not given) | 4.12%
Cc1cn(COC/C=C/c2ccccc2)c(=O)[nH]c1=O | -1.97%
CCc1ccc(-c2nnn(Cc3nc4ccccc4s3)n2)cc1 | -6.35%
CC12CN(Cc3ccccc3)CC(C)(CN(Cc3ccccc3)C1)C2=NO | 1.42%
CCC1SC2=NCCN2C1(O)c1ccc(Cl)cc1 (stereo not given) | -0.2%
COc1cccc(OCC(=O)Nc2ccccc2C(N)=O)c1 | 26.1% (active)
CCOCCCNS(=O)(=O)Cc1ccccc1 | 1.76%
Cc1ccccc1CSc1nnc(Cn2c(=O)sc3ccccc32)n1C | 0.98%
CCCOc1ccc(C2c3c(oc4cc(C)c(C)cc4c3=O)C(=O)N2CCCN2CCOCC2)cc1 (stereo not given) | 3.64%
CC(=O)c1ccc(N2C(=NC(=O)C(C)C)SC3CS(=O)(=O)CC32)cc1 (stereo not given) | 3.06%
O=P(c1cccs1)(c1cccs1)c1cccs1 | -3.85%
CCOc1ccc(NS(=O)(=O)c2ccc(OCC(=O)NCCCOC)cc2)cc1 | -5.51%
CCOc1cc(C(=O)Nc2ncccn2)cc(OCC)c1OCC | -1.81%
Nc1nnc(SCCN2C(=O)c3ccccc3S2(=O)=O)s1 | -1.92%
CCCc1cc(=O)[nH]c(SCC(=O)OCc2ccccc2)n1 | -3.94%
